Source: PubChem BioAssay
AMA1-RON2 inh: AMA1-RON2 (P. falciparum) interaction inhibition | AlphaScreen AMA1-biotinylated RON2 peptide binding | Potency, µM (top dose mostly 58.2 µM), inactives show at the top dose activity change, negative = inhibition, hits mostly inhibitors | 360,000 compounds, 0.2% hits | AID 720542;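 further: potency means the concentration at half of the fitted maximal effect; 0% = vehicle wells and -100% = peptide control; nearly all actives have a fitted effect of over 45% in size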
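AMA1 (3D7) with his tag at 25 nM final met compounds first, then biotinylated RON2 peptide at 25 nM; detection used donor plus acceptor beads, 10 µg/mL apiece, read by AlphaScreen after 30 min at room temperature.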
VACV Venus inh: inhibitors of vaccinia virus (Venus reporter) | Vaccinia virus Venus reporter expression, fluorescence | Potency, µM (highest dose often 36.5 µM), inactives show at the highest dose activity change, negative = inhibition, hits mostly inhibitors | 330,000 compounds, 0.46% hits; calls by dose curve; tested in A549 cells; further: potency means the concentration at half of the fitted maximal effect; on the % scale 0 is the no-effect control and ±100 the full control effect; nearly all actives have a fitted effect of over 30% in size
AmpC detergent: blocks E. coli AmpC beta-lactamase in detergent assay; P00811; 370,000 compounds, 0.041% hits; Potency, µM (top dose mostly 114 µM), inactives show top-dose activity change, negative = inhibition, hits mostly inhibitors; AmpC hydrolysis of nitrocefin, absorbance 480 nm, 0.01% Triton; AID 485294;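 further: potency means the concentration at half of the fitted maximal effect; 0% = no-compound wells and -100% = no-enzyme wells; nearly all actives have a fitted effect of over 25% in size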
Target sequence (P00811 whole entry, looked up): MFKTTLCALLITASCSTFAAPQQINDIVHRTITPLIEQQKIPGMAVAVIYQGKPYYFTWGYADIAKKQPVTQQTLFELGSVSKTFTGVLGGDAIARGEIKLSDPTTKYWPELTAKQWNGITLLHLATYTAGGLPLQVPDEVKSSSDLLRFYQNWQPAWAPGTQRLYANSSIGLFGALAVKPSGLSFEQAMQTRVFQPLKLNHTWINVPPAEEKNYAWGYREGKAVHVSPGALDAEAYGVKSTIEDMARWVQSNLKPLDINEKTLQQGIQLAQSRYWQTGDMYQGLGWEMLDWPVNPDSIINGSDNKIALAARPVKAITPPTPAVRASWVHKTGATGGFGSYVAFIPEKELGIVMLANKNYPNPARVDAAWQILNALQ
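AmpC (5.3 nM in the dispensed reagent) in 20 mM phosphate pH 7.0 with 0.01% (detergent screen) or 0.0001% Triton X-100 was preincubated with compounds for 15 min at room temperature. Nitrocefin was then added from an 800 uM solution, and hydrolysis was followed at 480 nm.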
VACV mCherry inh: inhibitors of vaccinia virus infection (mCherry reporter signal) | Vaccinia virus mCherry reporter infection, fluorescence | Potency, µM (top dose mostly 36.5 µM), inactives show top-dose activity change, negative = inhibition, actives largely listed as inhibitors | 310,000 compounds, 0.63% hits; calls by dose curve; tested in A549 cells; further: potency means the concentration at half of the fitted maximal effect; on the % scale 0 is the no-effect control and ±100 the full control effect; nearly all actives have a fitted effect of over 35% in size
SARS PLpro yeast-1: SARS-CoV PLP inhibition in yeast. Potency, µM (top dose mostly 32.9 µM), for inactives: at the top dose activity, positive = growth rescue, most hits filed as activators. S. cerevisiae expressing SARS-CoV PLpro, growth rescue. 330,000 compounds, 0.19% hits; calls by dose curve; further: potency means the concentration at half of the fitted maximal effect; 0% is about no effect; nearly all actives have a fitted effect of over 55% in size
AmpC no deterg: inhibitors of E. coli AmpC beta-lactamase without detergent; P00811; AmpC nitrocefin hydrolysis, absorbance 480 nm, 0.0001% Triton; Potency, µM (series often up to 57.1 µM), inactives show at the top dose activity change, negative = inhibition, hits mostly inhibitors; 330,000 compounds, 0.52% hits; AID 485341;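 further: potency means the concentration at half of the fitted maximal effect; plate controls were no compound for no effect and no enzyme for full effect; nearly all actives have a fitted effect of over 20% in size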
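20 mM phosphate pH 7.0 + 0.01% (detergent screen) or 0.0001% Triton X-100; 5.3 nM AmpC reagent; cpd preinc 15 min RT; nitrocefin (800 uM stock) to start; A480 q20 s × 4 min; Activity was normalised to no-enzyme and no-compound control wells.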
SARS PLpro yeast-2: Inhibits SARS-CoV PLP in yeast, hit validation. shares compounds with SARS PLpro yeast-1. yeast expressing SARS-CoV PLpro, growth phenotype rescue. calls only. 1,000 compounds, 19% hits; call rule not given here
The depositor's hits bear a star; i = inactive; ? = inconclusive; nt = no result shown; + = active, no number; [ ] = remark or other dose. Compounds with a hit are over-represented: about 1.3% of the library has one in this group of screens. Unless noted, the call rests on the fitted dose curve; in most records, active means well fitted curve in the direction sought with a large enough effect; inconclusive means small, poorly fitted or top-dose-only effect, or another doubt; inactive means no such curve, though single readings can be large; an effect the other way counts as inactive or inconclusive.

SMILES	AMA1-RON2 inh	VACV Venus inh	AmpC detergent	VACV mCherry inh	SARS PLpro yeast-1	AmpC no deterg	SARS PLpro yeast-2
C[C@H](CO)N1C[C@H](C)[C@@H](CN(C)C(=O)Nc2ccccc2)Oc2c(NC(=O)NC3CCCCC3)cccc2C1=O	9%	-12%	nt	-4%	?	204%	i
O=[N+]([O-])c1c(NCc2ccccc2)cc(N2CCc3ccccc3C2)c2nonc12	-9%[11.6 µM]	-3%	?	-11%	-5%	-22%	nt
C[C@H]1CN([C@@H](C)CO)C(=O)c2cccc(NS(=O)(=O)c3ccc(F)cc3)c2O[C@H]1CN(C)Cc1ccc(Cl)c(Cl)c1	7%	?	nt	-15%	-4%	181%	nt
CCOC(=O)N1CCN(CC(O)COCc2ccccc2)CC1 (stereo not given)	3%	0%	-17%	-10%	?	-4%	i
O=C(CSc1nnc(Cn2c(=O)sc3ccccc32)n1-c1ccccc1)N1CCCC1	-4%	nt	?	nt	?	-18%	i
O=C(N/N=C/c1cc(Cl)ccc1O)c1ccc(Br)cc1	-14%	?	?	3.2µM*	?	-50%	i
COc1ccc(/C=C2\SC(=S)N(CCCC(=O)N3CCN(C)CC3)C2=O)cc1	?	-27%	?	-19%	1%	190%	nt
Cc1c(C(=O)N2CCN(S(=O)(=O)c3ccc(F)cc3)CC2)oc2ccccc12	1%	-13%	-14%	-19%	?	-6%	i
CCCCNc1cc(C)nc(N2CCOCC2)n1	3%	-12%	-8%	nt	?	-3%	i
Cc1c(C(=O)N2CCOc3ccccc3C2)sc2ncnc(NCCCN3CCOCC3)c12	nt	-6%	nt	-9%	nt	nt	nt
COc1cccc(CNC(=O)c2c(OC)cc(=O)n3c2CCN(C(=O)c2csc(C)n2)CC3)c1	nt	-10%	nt	-15%	nt	nt	nt
CC1CSc2ccccc2NC1=S (stereo not given)	12%	nt	?	nt	10µM*	-18%	+
Cc1cccc(OCCNc2cc(N3CCN(CCO)CC3)ccc2[N+](=O)[O-])c1	?	?	-3%	10µM*	13µM*	136%	i
CCCCN1CC[C@H]2C=CC[C@@H](C(=O)NCc3cccnc3)[C@H]2C1=O	nt	-25%	nt	-2%	nt	nt	nt
O=C(N/N=C/c1c(O)n(Cc2ccc(F)cc2)c(=O)[nH]c1=O)c1ccccc1O	75%	-2%	-2%	-8%	11µM*	-39%	i
O=S(=O)(Nc1ccc(O)c2ccccc12)c1cccs1	-9%	1%	-9%	-9%	-11%	-37%	nt
COC(=O)c1c(NC(=O)CSc2nc3ccccc3c(=O)n2Cc2ccco2)sc(C)c1C	9%	4%	-6%	-5%	?	-31%	+
COc1cc2nc(-c3ccccc3C)oc(=O)c2cc1OC	22%	-13%	5%	8%	-4%	2%	nt
CCc1nnc(NC(=O)CSc2nccn2-c2cccc(C)c2)s1	0%	-21%	-14%	?	13µM*	-9%	i
C=CCNc1nc(NCCCN2CCCC2=O)c2sc(-c3ccccc3)cc2n1	20%	?	nt	?	nt	nt	nt
